# Screens: PubChem BioAssay, several laboratories
# Most compounds without a hit are left out; they make up all but 1.5% or so of the library.
# PP5 primary: inhibitors of human protein phosphatase 5 (PP5); inhibition, % at 6.7 µM; purified PP5c, OMFP substrate fluorescence; AID 1987; 320,000 tested, 0.18% active; P53041;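 active = inhibition above the campaign's mean inhibition across all tested compounds plus 3 SD, cut at about 9.5% in these data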;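 also: 0% = DMSO only and 100% = 100 µM cantharidin control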
# Dyrk1A ADPGlo: inhibitors of rat Dyrk1A kinase; Q63470; ADP-Glo luminescence, NFATc1 peptide; inhibition, % at 12.5 µM; 310,000 tested, 0.43% active; AID 504441; in the data active = inhibition above about 50%;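 also: plate controls were vehicle with enzyme for no effect and no enzyme for full effect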
# STK33 kinase inh: inhibitors of human STK33 kinase; Q9BYT3; purified STK33, MBP phosphorylation, ADP-Glo luminescence; inhibition, % at 10 µM; 320,000 tested, 0.073% active; AID 2661;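 active = inhibition at or above 25%, using the most active replicate where run in duplicate; inactive = inhibition below 25%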
# Target sequence (Q9BYT3 whole entry, looked up): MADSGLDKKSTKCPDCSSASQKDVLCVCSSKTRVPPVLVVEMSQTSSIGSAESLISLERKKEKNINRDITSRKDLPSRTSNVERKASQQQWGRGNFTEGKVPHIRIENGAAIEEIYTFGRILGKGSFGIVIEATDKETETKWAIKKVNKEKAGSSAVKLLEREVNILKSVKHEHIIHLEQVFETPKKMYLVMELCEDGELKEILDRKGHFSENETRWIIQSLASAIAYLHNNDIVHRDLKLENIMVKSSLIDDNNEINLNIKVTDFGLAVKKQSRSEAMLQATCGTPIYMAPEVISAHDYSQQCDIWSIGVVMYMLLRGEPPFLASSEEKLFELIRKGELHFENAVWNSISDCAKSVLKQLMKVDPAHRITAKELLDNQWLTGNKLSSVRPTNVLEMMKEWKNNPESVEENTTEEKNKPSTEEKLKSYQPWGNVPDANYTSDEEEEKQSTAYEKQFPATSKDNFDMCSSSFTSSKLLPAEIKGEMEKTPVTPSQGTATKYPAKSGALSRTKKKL
# PP1 inh: PP1-alpha (human) inhibition in PP5 counter-screen; P62136; purified PP1alpha, OMFP fluorescence; inhibition, % at 6.7 µM; 320,000 tested, 0.9% active; AID 2235;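 active = inhibition above the mean inhibition of all tested compounds plus 3 SD, computed separately for each screening campaign, cut at about 15% in these data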
# HIF activator: HIF pathway transcriptional activation; 300,000 tested, 0.32% active; U2OS HRE-luciferase reporter, luminescence; normalized: DMSO 0%, desferrioxamine 100%; AID 1910; activation, % at 7.5 µM (by protocol);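 active = mean activation of at least 10% of the iron chelator positive control signal, with at least half of replicates also reaching 10%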
# PP1 inh confirm: confirmation of human PP1 phosphatase inhibitors; shares compounds with PP1 inh; purified PP1alpha, OMFP substrate fluorescence; inhibition, % at 6.7 µM; 1,900 tested, 52% active;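 active = mean PP1 inhibition above a set limit taken from the earlier primary screen, cut at about 15% in these data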
# PP5 inh counter: PP5 phosphatase inhibition, counter-screen for PP1 inhibitors; shares compounds with PP1 inh; purified PP5c, OMFP fluorescence; inhibition, % at 6.7 µM; 1,900 tested, 4% active; AID 2360;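 active = mean PP5 inhibition over triplicate wells above about 9.5% taken from the earlier PP1 screen, limit read from the data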
# Active calls of the source: *; nt = no result given.
SMILES,PP5 primary,Dyrk1A ADPGlo,STK33 kinase inh,PP1 inh,HIF activator,PP1 inh confirm,PP5 inh counter
O=C(Nc1nc(-c2ccccn2)cs1)c1ccc(-c2ccccc2F)o1,3,nt,-1,20*,nt,30*,12*
N#Cc1ccc(-c2ccc3c(c2)OCO3)nc1SCC(=O)OCc1ccccc1,3,-6,-1,18*,0,10,1
Oc1cccc2cc3cccc(O)c3c(O)c12,-1,5,1,35*,0,24*,-3
CCN(N=O)c1ccc(C=C2C=Cc3ccccc32)cc1,nt,-2,nt,nt,nt,nt,nt
CCCCOc1ccc(C(=O)Nc2ccc(N3CCN(C(=O)C(C)C)CC3)cc2)cc1,1,-3,1,3,1,nt,nt
O=C(CCN1C(=O)/C(=C\c2ccccc2F)SC1=S)Nc1ccc(C(=O)O)c(O)c1,4,19,2,20*,0,20*,2
Cc1cc(OCC(=O)NCCCN2CCOCC2)c2c(C)cc(=O)oc2c1,-1,5,-1,0,0,nt,nt
O=C(NCCCO)c1cc2c(cn1)[nH]c1ccccc12,nt,3,1,nt,1,nt,nt
COc1cc(/C=C/C(=O)OCC(=O)N2CCCC2)ccc1OCC#N,8,3,1,15,nt,nt,nt
COc1ccc(O)c(/C=N/Nc2nc(Nc3ccccc3)nc(-n3nc(C)cc3C)n2)c1,5,3,-1,21*,1,25*,5
O=C1CC2(CCCC2)C(=O)N1c1ccc(S(=O)(=O)NCC2CC2)cc1Cl,0,3,0,0,-1,nt,nt
Cc1oc2nc(SCC(=O)N3CCCCC3)nc(N)c2c1C,-1,-4,0,-1,1,nt,nt
CCCCCCSc1cccc(-c2nc3cc(C)ccn3c2NC2CCCCC2)c1,4,0,0,19*,-3,4,0
Brc1ccc(C2=Nn3c(nnc3-c3n[nH]c4c3CCC4)SC2)cc1,4,10,0,22*,0,2,-2
COc1ccc(Cl)cc1C(=O)n1cnc2ccccc21,-1,8,0,-3,0,nt,nt
CCn1c(SCC(=O)Nc2cc(C)on2)nc2sc3c(c2c1=O)CCCC3,5,-9,-1,23*,-1,28*,-2
CCOC(=O)c1ccccc1NC(=O)COC(=O)CSC(C)C(=O)Nc1cc(C)on1 (stereo not drawn),1,-4,-2,-4,-1,nt,nt
O=C(NC(=S)Nc1cc(S(=O)(=O)N2CCOCC2)ccc1N1CCOCC1)C1CCCC1,0,nt,-2,-7,0,nt,nt
COc1ccc(-c2ccnc3nc(-n4cccc4)nn23)cc1,0,3,-2,19*,-6,19*,-5
CCOC(=O)c1cc(-c2cccs2)nc2c1c(C)nn2-c1ccccn1,1,nt,-1,23*,-1,25*,-2
COc1cc(/C=C2/SC(=S)N(Cc3ccccc3)C2=O)ccc1OCC(=O)O,2,-7,-1,20*,1,12,-1
CCCn1c(SCC(=O)NC(=O)NC(C)(C)C)n[nH]c1=O,0,4,-1,3,0,nt,nt
CC(Oc1ccc(Br)cc1)C(=O)Nc1nc(-c2ccccn2)cs1 (stereo not drawn),5,17,0,31*,1,32*,-2
COc1cccc(-c2sc3ccccc3c2-c2ccc(OCCN3CCCCC3)cc2)c1,nt,nt,-1,nt,nt,nt,nt
Cc1cc(OCC(=O)Nc2ccc(N3CCCC3)cc2)cc(C)c1Cl,3,2,-2,18*,0,-2,0
CCCCC(=O)N1CCN(c2nc3ccc(OCC)cc3s2)CC1,1,5,-1,2,1,nt,nt
Cn1nc(C(=O)NCCCN2CCCCC2)c2c1-c1ccccc1SC2,0,-4,3,-3,0,nt,nt
N#C/C(=C\C=C\c1ccccc1)C(=O)Nc1ccccc1,2,6,-1,0,0,nt,nt
